Assay results published in PubChem BioAssay (NCATS).
Results filed as inconclusive are left out. The source made the active and inactive calls. The call rests on the fitted dose curve; in most records, active means well fitted curve in the direction sought with a large enough effect; inconclusive means small, poorly fitted or top-dose-only effect, or another doubt; inactive means no such curve, though single readings can be large; an effect the other way counts as inactive or inconclusive.

What was measured:
[1] = BET inhibitor-based combinations targeting novel dependencies in MECOM-rearranged (r) AML: SET-2 cell line (AID 2202231); settings: SET-2 AML cells viability, CellTiter-Glo luminescence, 48 h; viability: active compounds read low, concentration not given here; further: nearly all actives have a fitted effect of over 35% in size; further: potency means the concentration at half of the fitted maximal effect;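 on viability: plate controls were DMSO treated cells for no effect and wells without cells for full effect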
In short: (§1)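 Cells were plated at 500 per well and exposed to an 11-point dose series of each drug for 48 hr. Viability was measured by CellTiter-Glo luminescence, normalized to DMSO and empty-well controls, and summarized as AUC and per-cell-line Z-AUC.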

[2] = BET inhibitor-based combinations targeting novel dependencies in MECOM-rearranged (r) AML: OCI-AML3 cell line (AID 2202232); settings: Potency: OCI-AML3 viability; further: nearly all actives have a fitted effect of over 35% in size; further: potency means the concentration at half of the fitted maximal effect;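 on viability (% of control): series mostly up to about 46 µM; plate controls were DMSO vehicle wells for no effect and wells without cells for full effect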
In short: as §1

[3] = BET inhibitor-based combinations targeting novel dependencies in MECOM-rearranged (r) AML: MV-4-11 cell line (AID 2202233); further: nearly all actives have a fitted effect of over 45% in size; further: potency means the concentration at half of the fitted maximal effect;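 on viability, % of control: plate controls were DMSO for no effect and blank wells for full effect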
In short: (§2)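 Activity is given as area under the curve and as Z-AUC, mean-centred within each cell line. It comes from 11-point dose curves normalized to DMSO and empty wells. CellTiter-Glo luminescence was read after 48 hr drug exposure of 500 cells/well.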

[4] = BET inhibitor-based combinations targeting novel dependencies in MECOM-rearranged (r) AML: HNT-34 cell line (AID 2202234); further: nearly all actives have a fitted effect of over 35% in size; further: potency means the concentration at half of the fitted maximal effect;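 on viability (% of control): plate controls were vehicle wells for no effect and cell-free wells for full effect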
In short: as §2

[5] = BET inhibitor-based combinations targeting novel dependencies in MECOM-rearranged (r) AML: UCSD-AML1 cell line (AID 2202235); further: nearly all actives have a fitted effect of over 40% in size; further: potency means the concentration at half of the fitted maximal effect;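 on viability (% of control): series mostly up to about 46 µM; plate controls were DMSO vehicle wells for no effect and blank wells for full effect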
In short: as §2

[6] = BET inhibitor-based combinations targeting novel dependencies in MECOM-rearranged (r) AML: AML-191 cell line (AID 2202236; further: nearly all actives have a fitted effect of over 35% in size; further: potency means the concentration at half of the fitted maximal effect;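 on viability (% of control): plate controls were vehicle wells for no effect and wells without cells for full effect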)
In short: as §1

[7] = BET inhibitor-based combinations targeting novel dependencies in MECOM-rearranged (r) AML: AML-194 cell line (AID 2202237; further: nearly all actives have a fitted effect of over 40% in size; further: potency means the concentration at half of the fitted maximal effect;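 on viability (% of control): plate controls were vehicle wells for no effect and wells without cells for full effect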)
In short: as §1

[8] = target: Retinaldehyde dehydrogenase 3 (Homo sapiens) (UniProt P47895); experiment: qHTS for Inhibitors of the Aldehyde Dehydrogenase Family (ALDH1A3) Confirmatory screens (AID 2061311); further: potency means the concentration at half of the fitted maximal effect; nearly all actives have a fitted effect of over 60% in size
[9] = target: Retinaldehyde dehydrogenase 3 (Homo sapiens) (UniProt P47895); experiment: qHTS for Inhibitors of the Aldehyde Dehydrogenase Family (ALDH1A3) Validation screen (AID 2061312); further: on the % scale 0 is the no-effect control and ±100 the full control effect; nearly all actives have a fitted effect of over 45% in size
[10] = target: Retinal dehydrogenase 2 (Homo sapiens) (UniProt O94788); experiment: qHTS for Inhibitors of the Aldehyde Dehydrogenase Family (ALDH1A2) Confirmation screens (AID 2061314); further: potency means the concentration at half of the fitted maximal effect; nearly all actives have a fitted effect of over 65% in size
[11] = target: Aldehyde dehydrogenase 1A1 (Homo sapiens) (UniProt P00352); experiment: qHTS for Inhibitors of the Aldehyde Dehydrogenase Family (ALDH1A1) Confirmatory screens (AID 2061316); further: potency means the concentration at half of the fitted maximal effect; nearly all actives have a fitted effect of over 65% in size
[12] = target: Retinaldehyde dehydrogenase 3 (Homo sapiens) (UniProt P47895); experiment: qHTS for Inhibitors of the Aldehyde Dehydrogenase Family (ALDH1A3) Primary screen (AID 2061315);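 further: plate controls were DMSO vehicle for no effect and reference inhibitor for full effect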

Cc1cc(=O)oc2cc(O)ccc12
viability [1]: 111% (inactive) | Potency [2]: inactive | Potency [3]: inactive | Potency [4]: inactive | Potency [5]: inactive | Potency [6]: inactive | Potency [7]: inactive

Cc1cc(Nc2ncc3c(n2)N(C)C(=O)N(c2cc(NC(=O)c4cccc(C(F)(F)F)c4)ccc2C)C3)n(C)n1
Potency [1]: 0.833 µM (active) | Potency [2]: 0.296 µM (active) | Potency [3]: 0.0372 µM (active) | Potency [4]: 0.0263 µM (active) | Potency [5]: 0.417 µM (active) | Potency [6]: 0.235 µM (active)

O=C(NCCCNc1nc(Nc2cccc(NC(=O)N3CCCC3)c2)ncc1I)c1cccs1
Potency [3]: 0.662 µM (active) | Potency [5]: 5.25 µM (active)

CC1=CC(=O)c2ccccc2C1=O
Potency [2]: 18.6 µM (active) | Potency [3]: 7.42 µM (active) | Potency [4]: 23.5 µM (active) | Potency [7]: 18.6 µM (active)

O=C(O)[C@H](O)[C@@H](O)[C@H](O[C@@H]1O[C@H](CO)[C@H](O)[C@H](O)[C@H]1O)[C@H](O)CO
Potency [2]: inactive | Potency [3]: inactive | Potency [4]: inactive | Potency [5]: inactive | Potency [7]: inactive

O=C(N[C@@H](Cc1ccccc1)C(=O)CCl)OCc1ccccc1
Potency [8]: 11.2 µM (active) | Potency [9]: inactive | Potency [10]: 0.798 µM (active) | Potency [11]: 0.318 µM (active)

CCCCCCCCCCCCCCCC(=O)O[C@H]1[C@@H](O)[C@@H](O)[C@@H]([C@H](NC(=O)[C@@H]2C[C@@H](CCC)CN2C)[C@H](C)Cl)O[C@@H]1SC
viability [1]: 108% (inactive) | Potency [3]: 16.6 µM (active)

CC(=O)OC1C(C)OC(Oc2c(-c3ccc(O)cc3)oc3cc(O)cc(O)c3c2=O)C(O)C1OC(C)=O (stereo unspecified)
viability [1]: 114% (inactive) | Potency [2]: inactive | Potency [4]: inactive | Potency [5]: inactive | Potency [6]: inactive | Potency [7]: inactive

C1CCC(C(CC2CCCCN2)C2CCCCC2)CC1 (stereo unspecified)
Potency [1]: 11.8 µM (active) | Potency [2]: 6.61 µM (active) | Potency [3]: 8.33 µM (active) | Potency [4]: 7.42 µM (active) | Potency [7]: 7.42 µM (active)

O=C(O)[C@H](Cc1ccc(Nc2nccc3ccncc23)cc1)NC1=C(Br)C(=O)C12CCCCC2
Potency [12]: inactive

CC(C)c1ccccc1Cc1cc(C(=O)Nc2ccc(S(=O)(=O)c3ccccc3C(C)(C)C)cc2)c(O)c(O)c1O
Potency [2]: 4.68 µM (active) | Potency [3]: 10.5 µM (active) | Potency [5]: 10.5 µM (active) | Potency [6]: 9.34 µM (active) | Potency [7]: 10.5 µM (active)

COc1cc(C(=O)NC2CCN(C)CC2)ccc1Nc1ncc2c(n1)N(C1CCCC1)CCC(=O)N2C(C)C
Potency [1]: 23.5 µM (active) | Potency [3]: 6.61 µM (active) | Potency [4]: 16.6 µM (active) | Potency [7]: 23.5 µM (active)

CC(C(=O)O)c1ccc(-c2ccccc2)c(F)c1 (stereo unspecified)
viability [1]: 111% (inactive) | Potency [2]: inactive | Potency [3]: inactive | Potency [4]: inactive | Potency [5]: inactive | Potency [7]: inactive

O=C(O)c1ccc(-n2cccc2/C=C2\SC(=O)N(Cc3ccc(Cl)cc3)C2=O)cc1
Potency [10]: 17.8 µM (active) | Potency [12]: inactive | Potency [11]: 4 µM (active)

O=C(O)c1cn(C2CC2)c2cc(N3CCNCC3)c(F)cc2c1=O
viability [1]: 109% (inactive) | viability (% of control) [2]: 109% [at 8.46 µM] (inactive) | viability, % of control [3]: 112% [at 8.46 µM] (inactive) | viability (% of control) [4]: 97.3% [at 8.46 µM] (inactive) | viability (% of control) [5]: 101% [at 8.46 µM] (inactive) | viability (% of control) [7]: 113% [at 8.46 µM] (inactive)

NC(=O)C1CCCc2c1[nH]c1ccc(Cl)cc21 (stereo unspecified)
viability [1]: 104% (inactive) | Potency [2]: inactive | Potency [3]: inactive | Potency [4]: inactive | Potency [5]: inactive | Potency [6]: inactive | Potency [7]: inactive

CC(C)C[C@H](CC(=O)O)C(=O)N[C@@H](Cc1c[nH]c2ccccc12)C(=O)N[C@@H](C)c1ccccc1
viability [1]: 104% (inactive) | Potency [3]: inactive | Potency [7]: 18.6 µM (active)

COc1ccc(-n2[nH]c(=O)c3[nH]c4cc(Cl)ccc4c(=O)c3c2=O)c(C)c1
Potency [12]: inactive

N#Cc1c(NC(=O)c2cccc3ccccc23)sc2c1CCCC2
Potency [1]: 0.525 µM (active) | Potency [2]: 0.332 µM (active) | Potency [3]: 0.372 µM (active) | Potency [5]: 0.332 µM (active) | Potency [6]: 0.296 µM (active) | Potency [7]: 0.332 µM (active)

C[C@H]1COc2c(N3CCN(C)CC3)c(F)cc3c(=O)c(C(=O)O)cn1c23
viability [1]: 108% (inactive) | Potency [2]: inactive | Potency [3]: inactive | Potency [4]: inactive | Potency [5]: inactive | Potency [6]: inactive | Potency [7]: inactive

CC(C(C)N1CC(=O)NC(=O)C1)N1CC(=O)NC(=O)C1 (stereo unspecified)
viability [1]: 107% (inactive) | Potency [2]: 5.9 µM (active) | Potency [3]: 1.18 µM (active) | Potency [6]: 9.34 µM (active) | Potency [7]: inactive

O=C(CN1C(=O)C2(CCCC2)NC[C@H]1c1cc(F)cc(F)c1)Nc1ccc2c(c1)C[C@@]1(C2)C(=O)Nc2ncccc21
Potency [2]: inactive | Potency [3]: inactive | Potency [4]: inactive | Potency [5]: inactive | Potency [6]: inactive

C=C/C=C/[C@@H]1OC[C@H](/C=C/C=C/C)[C@H]1O
Potency [12]: inactive

C#Cc1cccc(Nc2ncnc3cc(OCCOC)c(OCCO)cc23)c1
Potency [3]: 2.63 µM (active) | Potency [4]: 2.63 µM (active) | Potency [5]: 13.2 µM (active) | Potency [6]: 16.6 µM (active)

C[C@@H]1CN(CC(=O)Nc2ccc3c(c2)Cc2cccc(-c4cc(=O)cc(N5CCOCC5)o4)c2S3)C[C@H](C)O1
viability [1]: 86.1% (inactive)
